# Hits are enriched below; roughly 9.2% of the tested compounds scored in any of these assays.
# ELG1 genotox: induces genotoxicity in HEK293T cells with luciferase-tagged ELG1; HEK293T ELG1-luciferase reporter, luminescence, 16 h; Potency, µM (highest dose often 46 µM), inactives show at the highest dose activity change, positive = activation, most hits filed as activators; actives 1.3% (n = 330,000); also: % of control where 0% means no effect; nearly all actives have a fitted effect of over 60% in size
#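 Cells (2,000/well) expressing the ELG1-luciferase fusion are dosed by pin tool and kept 16 hr at 37 °C, 5% CO2. Signal comes from ONE-Glo luciferase reagent after 30 min at room temperature.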
# FLuc counter: inhibits or activates purified firefly luciferase, miR-21 counter-screen. P08659. purified FLuc, Km substrates, luminescence inhibition. Potency, µM (titrated, usually from 57.5 µM), for inactives: at the top dose activity change, negative = inhibition, actives largely listed as inhibitors. actives 6.9% (n = 360,000). AID 588342;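 also: plate controls were vehicle for no effect and reference inhibitor for full effect; nearly all actives have a fitted effect of over 55% in size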
# Target sequence (P08659 whole entry, looked up): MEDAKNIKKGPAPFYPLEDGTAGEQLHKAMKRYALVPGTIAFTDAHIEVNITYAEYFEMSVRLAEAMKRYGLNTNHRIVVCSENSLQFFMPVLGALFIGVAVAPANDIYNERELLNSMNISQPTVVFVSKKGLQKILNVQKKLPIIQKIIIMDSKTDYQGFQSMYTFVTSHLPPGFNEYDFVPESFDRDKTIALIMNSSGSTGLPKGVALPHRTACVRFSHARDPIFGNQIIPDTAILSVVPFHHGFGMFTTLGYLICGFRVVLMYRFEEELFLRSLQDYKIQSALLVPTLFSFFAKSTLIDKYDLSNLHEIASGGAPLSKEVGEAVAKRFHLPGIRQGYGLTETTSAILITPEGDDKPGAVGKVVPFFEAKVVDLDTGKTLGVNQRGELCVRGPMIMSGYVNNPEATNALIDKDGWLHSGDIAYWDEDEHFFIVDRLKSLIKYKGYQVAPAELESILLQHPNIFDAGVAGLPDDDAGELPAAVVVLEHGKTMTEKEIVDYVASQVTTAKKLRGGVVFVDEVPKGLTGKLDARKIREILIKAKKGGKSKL
#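 Biochemical qHTS of compounds, final roughly 60 µM downward over six points, against 10 nM purified firefly luciferase using Km concentrations of substrates (10 uM D-luciferin, 10 uM ATP) in Tris acetate pH 7.5 buffer; luminescence output.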
# NPC1 promoter act: activators of NPC1 promoter | Huh7 NPC1 promoter luciferase reporter, 24 h | Potency, µM (titrated, usually from 9.22 µM), for the others: top-dose activation, hits mostly activators | actives 2.4% (n = 320,000) | AID 485313; also: % of control where 0% means no effect; nearly all actives have a fitted effect of over 60% in size
#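 Huh7 cells stably carrying NPC1 promoter–luciferase, plated in Opti-MEM with 10% FBS for 2 h, were exposed to compound in DMSO for 24 h at 37 °C; luciferase reagent was added for 10 min and luminescence read.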
# Rab9 prom act: activators of Rab9 promoter; AID 485297; Huh7 Rab9 promoter-luciferase reporter, luminescence, 24 h; Potency, µM (doses to about 9.22 µM), without a hit: top-dose activation, negative = inhibition, usual class: activators; actives 2.8% (n = 320,000); also: % of control where 0% means no effect; nearly all actives have a fitted effect of over 60% in size
#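 Measured in stably transfected Huh7 cells bearing a Rab9 promoter–luciferase construct: 24 h compound treatment at 37 °C, followed by luminescence detection.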
# SMN2 splice up: enhancers of SMN2 splice variant expression; Potency, µM (series often up to 46.1 µM), inactives show top-dose activity change, positive = activation, actives largely listed as activators; actives 2.8% (n = 210,000); AID 1458; HEK293 SMN2-luciferase splicing reporter, luminescence, 30-36 h; also: % of control where 0% means no effect; nearly all actives have a fitted effect of over 55% in size
#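 HEK293 cells carry an SMN2 […]–luciferase reporter in which exon 7 inclusion puts luciferase in frame. Cells were plated 10-12 h before compound addition, then incubated 30-36 h at 37C. ONE-Glo luminescence was read; sodium butyrate at 4.5 mM final served as control.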
# ELG1 DNA repair: ELG1-dependent DNA repair inhibition | HEK293T ELG1-luciferase reporter, luminescence, 16 h; DNA damage induced by 5-fluorouridine | Potency, µM (top dose mostly 46.1 µM), without a hit: top-dose activity change, negative = inhibition, most hits filed as inhibitors | actives 2.3% (n = 330,000) | AID 504467; also: % is scaled to controls: 0 for no effect and ±100 for the full control effect; nearly all actives have a fitted effect of over 55% in size
#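 Quantitative HTS, concentration-response format. 2,000 cells/well co-treated with 5-fluorouridine and compound, 16 hr in 5% CO2 at 37 °C; ONE-Glo luminescence read after 30 min.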
# The depositor's hits bear a star; ? = inconclusive; / = no result shown; [ ] = another dose, or the depositor's remark. Calls follow the shape of the dose curve; as a rule, active = well fitted curve in the direction sought with a large enough effect; inconclusive = small, poorly fitted or top-dose-only effect, or another doubt; inactive = no such curve, though single readings can be large; an effect the other way counts as inactive or inconclusive. Potency is read from the fitted curve at half-maximal effect.
SMILES,ELG1 genotox,FLuc counter,NPC1 promoter act,Rab9 prom act,SMN2 splice up,ELG1 DNA repair
COc1cc(Cl)c(C)cc1NC(=O)c1cccc(OC)c1OC,18.2%,6.75µM*,?,?,?,0.0%
CCn1cc(C(=O)NCc2ccco2)c(=O)c2cc(S(=O)(=O)N3CC(C)CC(C)C3)ccc21 (stereo not given),-8.1%,-2.9%,-5.3%,0.0%,-46.8%,2.91µM*
CCCS(=O)(=O)c1ncc(Cl)c(C(=O)N(Cc2ccccc2)Cc2ccco2)n1,/,-16.9%,/,/,-63.7%,/
CCc1ccc(NC(=O)c2cccc(NC3=NC4CS(=O)(=O)CC4S3)c2)cc1 (stereo not given),9.0%,13.5µM*,-0.4%,8.3%,/,23.4%
CN1CCN(C(=O)c2ccc(COc3ccc(C(C)(C)C)cc3)o2)CC1,6.1%,8.49µM*,?,?,?,?
CCOC(=O)Nc1ccc2c(c1)N(C(=O)CCN(CC)CC)c1ccccc1S2=O (stereo not given),14.6%,0.3%,-4.9%,-4.1%[1.84 µM],/,-3.3%
CN(C)c1ccnc2sc(C(=O)NCc3ccccc3)c(N)c12,?,?,14.4%,15.4%,/,?
CC/C(=N\Nc1nncc2ccccc12)c1ccc(F)cc1,16.4µM*,12µM*,?,?,/,?
C[N+](C)(N)CCC[N+](C)(C)N,/,/,/,/,-11.7%[9.22 µM],/
CN(C)S(=O)(=O)N1CCC(Oc2cccc(C(=O)NC3CCCCCC3)c2)CC1,-18.3%,3.1%,-26.2%,-32.5%,/,16.4µM*
COc1ccccc1-c1cc(C(=O)NC(C)C)no1,?,13.5µM*,3.16µM*,2.82µM*,28.6%,?
O=C(NCCc1ccccc1)c1cccnc1,13µM*,?,?,3.16µM*,?,?
Cn1cc(SCC(=O)Nc2nccs2)c2ccccc21,20.6µM*,12µM*,?,?,11.2µM*,?
O=C(C1COc2ccccc2O1)N1CCCC1 (stereo not given),-3.9%,5.5%,0.4%,-4.8%,-20.0%,1.0%
CCNc1nc(NCC)nc(Oc2ccc(C(=O)OC)cc2)n1,1.4%,-1.8%,-0.4%,-4.8%,/,1.1%
COC(=O)COc1cc2ccccc2cc1C(=O)Nc1ccccc1,3.1%,9.53µM*,0.1%,-0.5%,-31.3%,-8.2%
CCN(CC)CCN(Cc1cc2cc(C)cc(C)c2[nH]c1=O)C(=S)NCc1ccco1,-4.2%,3.7%,-2.2%,-9.3%,-9.6%,-33.9%
Cc1ccc(NC(=O)c2ccco2)c(NC(=O)Cc2cccs2)c1,0.3%,3.5%,-1.3%,-0.1%,17.6%,-4.2%
O=C(CSc1n[nH]c(-c2ccc(Br)cc2)n1)NC1CCCC1,-0.2%,/,/,/,/,?
O=C1CCC(=O)N1c1ccc(-c2nc3sc4c(c3c(=O)o2)CCC4)cc1,-0.9%,21.3µM*,-2.6%,1.6%,/,0.0%
CCOc1ccccc1NC(=O)Cn1c(=O)n(-c2ccccc2)c(=O)c2c1c1cc(C)ccc1n2C,/,1.0%,/,/,/,/
Cc1ccc(C)c(CN2C(=O)c3ccccc3S(=O)c3ccc(C(=O)N(C)Cc4ccccc4)cc32)c1 (stereo not given),/,-3.1%,/,/,-44.5%,/
O=C(CSc1n[nH]c(-c2cccs2)n1)N1CCOCC1,0.9%,/,/,/,/,?
COc1ccc(/C=C/C(=O)Nc2cc(C)on2)cc1,13.7%,?,2.82µM*,1.58µM*,10µM*,?
CCOC(=O)C1=C(C)NC(=S)NC1c1ccc(-c2cccc(Cl)c2C)o1 (stereo not given),-7.1%,1.0%,-8.3%,-12.5%,-24.3%,20.6µM*
O=C1C=C(Nc2nc(C(=O)O)cc(=O)[nH]2)c2ccccc2C1=O,/,/,/,/,-4.1%[9.22 µM],/
